Results reported in PubChem BioAssay (NCI).
About 83,000 compounds went through this panel and 20% of them were active in at least one assay; those are over-represented in the sample as a whole.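 Percent growth is the endpoint: 0 to 100 indicates growth inhibition (40 means 60% inhibition), 0 means no net growth, and negative values indicate cell death.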 Values without a mark were called inactive. Calls of active or inactive are those of the source. The calls were made as follows: active = growth percent below 10; inactive = the rest.

Columns and labels:
Assay in all cases: NCI-60 one-dose screen, 48 h (100 = growth as untreated, 0 = no growth, -100 = all killed)
Conditions in all cases: 10 µM unless noted
NCI-H23 lung = system: NCI-H23 lung
NCI-H226 lung = system: NCI-H226 lung
NCI-H322M lung = system: NCI-H322M lung
HOP-62 NSCLC = system: HOP-62 NSCLC
NCI-H460 lung = system: NCI-H460 lung
HOP-92 NSCLC = system: HOP-92 NSCLC
NCI-H522 lung = system: NCI-H522 lung
A549/ATCC NSCLC = system: A549/ATCC NSCLC
786-0 renal = system: 786-0 renal
COLO 205 colon = system: COLO 205 colon
DU-145 prostate = system: DU-145 prostate
K-562 leukemia = system: K-562 leukemia
MALME-3M melanoma = system: MALME-3M melanoma
MDA-MB-231 breast = system: MDA-MB-231 breast
RXF 393 renal = system: RXF 393 renal
SF-268 CNS = system: SF-268 CNS
SF-295 CNS = system: SF-295 CNS
SF-539 CNS = system: SF-539 CNS
UACC-257 melanoma = system: UACC-257 melanoma
M14 melanoma = system: M14 melanoma

| SMILES | growth (NCI-H23 lung) | growth (NCI-H226 lung) | growth (NCI-H322M lung) | growth (HOP-62 NSCLC) | growth (NCI-H460 lung) | growth (HOP-92 NSCLC) | growth (NCI-H522 lung) | growth (A549/ATCC NSCLC) | growth (786-0 renal) | growth (COLO 205 colon) | growth (DU-145 prostate) | growth (K-562 leukemia) | growth (MALME-3M melanoma) | growth (MDA-MB-231 breast) | growth (RXF 393 renal) | growth (SF-268 CNS) | growth (SF-295 CNS) | growth (SF-539 CNS) | growth (UACC-257 melanoma) | growth (M14 melanoma) |
| --- | --- | --- | --- | --- | --- | --- | --- | --- | --- | --- | --- | --- | --- | --- | --- | --- | --- | --- | --- | --- |
| N#Cc1c(-c2ccc(Cl)cc2)nc2c(c(-c3ccccc3)nn2-c2ccccc2)c1-c1ccc(O)cc1 | 49% | 65.9% | 70.8% | 49.9% | 25.1% | 56.4% | 55.6% | 41.9% | 17.7% | 52.6% | 50.8% | 8.36% (active) | 61.5% | 36.5% | -27% (active) | 46.6% | 1.71% (active) | 11.2% | 85.2% | 38.3% |
| COc1c(N2CC3CCCN(C(C)=O)C3C2)c(F)cc2c(=O)c(C(=O)N[C@H]3C(O)[C@@H](O)C(CO)O[C@H]3O)cn(C3CC3)c12 (stereo not given in full) | 105% | 108% | 106% | 103% | 108% | 103% | 94.9% | 103% | 101% | 110% | 112% | 103% | 117% | 103% | 128% | 92.3% | 103% | 103% | 103% | 110% |
| CCC12CCC[N+]3([O-])CCC4(C(=Nc5ccccc54)C(O)(C(=O)OC)C1)C23 (stereo not given) | 101% | 106% | 103% | 94.5% | 111% | 94.4% | 115% | 114% | 106% | 118% | 103% | 109% | 104% | 103% | 113% | 96.2% | 102% | 103% | 115% | 96.7% |
| CNCCCC12CCC(c3ccccc31)c1ccccc12 | 92.1% | 107% | 92% | 82.9% | 97.3% | 48.5% | 88.8% | 90.1% | 65.7% | 7.78% (active) | 103% | 80.6% | 82.6% | 80.2% | 61.7% | 92.5% | 100% | 99.2% | 95.9% | 80.4% |
| Cc1ccc(/C=N\NC(=O)c2[nH]c3ccc(F)cc3c2-c2ccccc2)cc1 | 38% | 46.4% | 57.7% | 42.3% | 3.26% (active) | 4.75% (active) | -42.3% (active) | 23% | 35.1% | -78.8% (active) | -2.21% (active) | 16.9% | 15.6% | 36.5% | 47.6% | 38.9% | -6.59% (active) | 21.4% | 59.7% | 24.1% |
| NCCCNc1nc2ccc(Cl)cc2c2c(=O)c3cc(F)ccc3sc12 | 82.9% | 91.9% | 74.9% | 81.9% | -68.8% (active) | 30.3% | 62.4% | 58.2% | 72.7% | 31.9% | 24.4% | -38.7% (active) | 103% | 3.44% (active) | 62.3% | 53.2% | 103% | 70.7% | 98.3% | 55% |
| CCOC(=O)CC1C(COC(=O)NC)OC(n2cnc3c(NC(=O)Nc4ccccc4)ncnc32)C1O[Si](C)(C)C(C)(C)C (stereo not given) | 81% | 55.5% | 91.1% | 77.4% | 13.2% | 62.1% | 45.3% | 51.3% | 72.5% | 67.4% | 58.7% | 28.7% | 53.5% | 71.7% | 35% | 59.9% | 66.1% | 33.4% | 59.2% | 57.1% |
| COc1ccc2nc(NCCCNCCO)c3sc4ccc(F)cc4c(=O)c3c2c1 | 62.7% | 87.9% | 67.8% | 74% | -72.8% (active) | 12.2% | 45.6% | 49.2% | 56.7% | -49.3% (active) | -49.7% (active) | -36.8% (active) | 91.8% | -26.7% (active) | 44.4% | 47.2% | 84.6% | -88.9% (active) | 95.4% | -57.1% (active) |
| c1cc(-c2nnc(SSc3ncnc4nc[nH]c34)o2)ccn1 | 43% | 53.5% | 55.9% | 52.4% | 48.4% | 52.9% | 6.68% (active) | 92.5% | 13.8% | 67.7% | 41.5% | 17% | 103% | 20.6% | 61.8% | 35% | 21.9% | 15.4% | 51.9% | 7.94% (active) |
| CN(C)CCS(=O)(=O)Nc1cc(-c2ccc3ncc(C#N)c(Nc4ccc(F)c(Cl)c4)c3c2)cnc1Cl | -28.5% (active) | -15.2% (active) | -54.5% (active) | 0.0433% (active) | 0.906% (active) | -17.9% (active) | -39.8% (active) | -30.5% (active) | -20.1% (active) | -80.8% (active) | -10.3% (active) | 6.62% (active) | -50.5% (active) | -39.5% (active) | -56% (active) | -41% (active) | -19% (active) | -36.4% (active) | -17.3% (active) | -40.4% (active) |
| NC1CCN(c2nc(Nc3cccc(C(F)(F)F)c3)c3c(=O)[nH]ccc3n2)CC1 | -58.9% (active) | -62.5% (active) | -12.7% (active) | -58.8% (active) | -59.1% (active) | -61.5% (active) | -85.3% (active) | -52.2% (active) | -97.7% (active) | -61.1% (active) | 7.32% (active) | -48.7% (active) | -64.1% (active) | -62% (active) | -93.6% (active) | -46.2% (active) | -56.7% (active) | -96.5% (active) | -74.6% (active) | -95.2% (active) |
| CCCCn1c(-c2ccc(C(=O)O/N=C(\N)c3ccc(OC)cc3)cc2)nc(-c2ccccc2)c1-c1ccccc1 | -41.9% (active) | 69.5% | 62.3% | 11.7% | -32.3% (active) | -68.7% (active) | -63.2% (active) | -31.7% (active) | -63.9% (active) | 0.164% (active) | -93.4% (active) | -41% (active) | -51.7% (active) | -6.79% (active) | -49.8% (active) | 9.12% (active) | -40.8% (active) | -77.6% (active) | 43.7% | 51.3% |
| COc1cccc2nc3n(c12)C(c1c(F)cccc1F)SC3 (stereo not given) | 94.8% | 82.7% | 102% | 104% | 99% | 46.4% | 80.4% | 98% | 101% | 106% | 128% | 84.6% | 101% | 93.2% | 105% | 108% | 99.9% | 95.7% | 100% | 111% |
| O=C1c2cccc3cccc(c23)C(=O)N1Nc1nc(N2CCOCC2)nc(N2CCN(c3ccccc3)CC2)n1 | 64% | 57.5% | 65.5% | 46.3% | 28.8% | 7.52% (active) | 29.9% | 53.1% | 65.6% | 3.51% (active) | 55% | 18.4% | 21.7% | 56.3% | 30.9% | 53.8% | 20.6% | 50.2% | 71.8% | 19.4% |
| COc1ccc2c(c1)nc(NNC(=O)c1cnccn1)c1cccn12 | 33.4% | 39.3% | 28.5% | 28.6% | 7.94% (active) | 64.3% | 9.5% (active) | 24.6% | 26.1% | 7.24% (active) | 31.1% | 13.9% | 46.3% | 30.4% | 48% | 30.4% | 13.6% | 23.5% | 25.7% | 8.27% (active) |
